# Measured values from ChEMBL document CHEMBL2218924, “A broad activity screen in support of a chemogenomic map for kinase signalling research and drug discovery” (Biochem J, 2013).
# What was measured:
# [1] = biological target: T1, Serine/threonine-protein kinase TBK1 (Homo sapiens) (UniProt Q9UHD2); conditions: at 10 µM
# T1 sequence (whole entry): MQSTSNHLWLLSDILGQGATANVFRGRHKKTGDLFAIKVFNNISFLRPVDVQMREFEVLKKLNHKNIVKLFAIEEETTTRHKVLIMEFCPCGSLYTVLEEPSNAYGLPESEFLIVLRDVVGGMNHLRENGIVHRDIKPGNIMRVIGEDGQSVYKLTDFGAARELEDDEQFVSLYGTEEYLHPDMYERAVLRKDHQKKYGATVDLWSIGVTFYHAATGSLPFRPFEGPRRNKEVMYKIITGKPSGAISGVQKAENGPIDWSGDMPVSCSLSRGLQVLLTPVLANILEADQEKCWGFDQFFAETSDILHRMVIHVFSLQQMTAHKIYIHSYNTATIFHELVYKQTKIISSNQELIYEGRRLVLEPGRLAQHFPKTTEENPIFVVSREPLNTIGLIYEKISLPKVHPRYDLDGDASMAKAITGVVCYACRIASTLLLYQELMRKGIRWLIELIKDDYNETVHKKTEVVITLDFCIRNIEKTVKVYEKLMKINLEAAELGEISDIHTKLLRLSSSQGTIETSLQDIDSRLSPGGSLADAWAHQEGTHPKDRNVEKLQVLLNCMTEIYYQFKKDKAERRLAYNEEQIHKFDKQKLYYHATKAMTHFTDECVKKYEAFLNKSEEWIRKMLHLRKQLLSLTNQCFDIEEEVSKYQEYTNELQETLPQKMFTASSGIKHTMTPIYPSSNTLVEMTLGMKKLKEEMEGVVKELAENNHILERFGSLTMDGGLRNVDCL
# [2] = biological target: T2, TGF-beta receptor type-1 (Homo sapiens) (UniProt P36897); conditions: at 1 µM
# T2 sequence (whole entry): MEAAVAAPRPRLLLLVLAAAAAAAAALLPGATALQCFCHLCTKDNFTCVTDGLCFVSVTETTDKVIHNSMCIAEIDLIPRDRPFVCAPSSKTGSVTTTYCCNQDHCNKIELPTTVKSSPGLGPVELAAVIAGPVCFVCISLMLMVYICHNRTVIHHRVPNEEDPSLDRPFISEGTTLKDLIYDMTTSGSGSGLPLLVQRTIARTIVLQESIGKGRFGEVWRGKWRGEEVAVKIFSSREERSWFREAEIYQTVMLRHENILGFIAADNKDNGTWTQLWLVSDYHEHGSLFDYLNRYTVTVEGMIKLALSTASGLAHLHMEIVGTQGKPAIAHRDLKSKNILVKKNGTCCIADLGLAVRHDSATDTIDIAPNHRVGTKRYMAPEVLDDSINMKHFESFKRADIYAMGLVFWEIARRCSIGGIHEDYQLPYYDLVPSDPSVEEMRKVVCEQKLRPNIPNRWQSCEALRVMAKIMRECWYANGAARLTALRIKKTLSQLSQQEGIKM
# [3] = biological target: T2, TGF-beta receptor type-1 (Homo sapiens); conditions: at 10 µM
# [4] = biological target: Insulin-like growth factor 1 receptor (Homo sapiens) (UniProt P08069); conditions: at 1 µM
# Sequence of Insulin-like growth factor 1 receptor (Homo sapiens) (P08069 31-736 limits assumed): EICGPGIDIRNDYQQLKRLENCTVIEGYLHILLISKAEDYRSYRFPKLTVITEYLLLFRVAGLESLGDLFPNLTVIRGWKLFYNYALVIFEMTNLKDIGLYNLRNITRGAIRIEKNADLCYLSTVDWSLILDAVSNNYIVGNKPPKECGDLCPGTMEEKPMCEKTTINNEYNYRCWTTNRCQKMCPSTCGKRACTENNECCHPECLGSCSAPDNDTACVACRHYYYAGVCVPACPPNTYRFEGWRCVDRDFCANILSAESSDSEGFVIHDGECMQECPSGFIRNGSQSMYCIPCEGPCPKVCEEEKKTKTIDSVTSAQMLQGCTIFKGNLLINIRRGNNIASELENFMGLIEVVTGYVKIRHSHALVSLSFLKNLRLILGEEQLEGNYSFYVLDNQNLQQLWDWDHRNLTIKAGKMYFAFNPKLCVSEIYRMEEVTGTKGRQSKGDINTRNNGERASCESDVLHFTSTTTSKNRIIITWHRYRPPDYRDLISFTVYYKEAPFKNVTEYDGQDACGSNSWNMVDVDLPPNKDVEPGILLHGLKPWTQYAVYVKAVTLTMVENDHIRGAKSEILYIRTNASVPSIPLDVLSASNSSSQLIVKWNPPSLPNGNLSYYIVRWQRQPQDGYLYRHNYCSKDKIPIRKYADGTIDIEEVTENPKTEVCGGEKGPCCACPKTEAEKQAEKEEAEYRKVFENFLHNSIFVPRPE
# Sequence of Insulin-like growth factor 1 receptor (Homo sapiens) (P08069 741-1367 limits assumed): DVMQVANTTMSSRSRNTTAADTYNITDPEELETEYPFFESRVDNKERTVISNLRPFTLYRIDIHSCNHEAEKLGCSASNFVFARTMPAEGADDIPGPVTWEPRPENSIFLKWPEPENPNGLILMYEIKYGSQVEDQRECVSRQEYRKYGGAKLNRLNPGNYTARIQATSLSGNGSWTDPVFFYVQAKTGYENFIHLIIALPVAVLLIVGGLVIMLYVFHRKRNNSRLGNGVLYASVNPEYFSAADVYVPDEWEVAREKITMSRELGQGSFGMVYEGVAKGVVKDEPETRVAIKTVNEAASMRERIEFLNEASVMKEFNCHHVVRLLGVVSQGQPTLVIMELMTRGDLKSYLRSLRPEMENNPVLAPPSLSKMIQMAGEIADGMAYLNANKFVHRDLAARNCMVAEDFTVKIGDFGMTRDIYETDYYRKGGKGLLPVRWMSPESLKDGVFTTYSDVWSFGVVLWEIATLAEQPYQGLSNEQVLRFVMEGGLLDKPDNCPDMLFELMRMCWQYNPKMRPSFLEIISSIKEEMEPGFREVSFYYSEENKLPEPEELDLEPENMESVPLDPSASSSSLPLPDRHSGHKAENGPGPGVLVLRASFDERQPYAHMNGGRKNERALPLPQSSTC
# [5] = biological target: Insulin-like growth factor 1 receptor (Homo sapiens) (UniProt P08069); conditions: at 10 µM
# [6] = biological target: T3, Inhibitor of nuclear factor kappa-B kinase subunit alpha (Homo sapiens) (UniProt O15111); conditions: at 1 µM
# T3 sequence (whole entry): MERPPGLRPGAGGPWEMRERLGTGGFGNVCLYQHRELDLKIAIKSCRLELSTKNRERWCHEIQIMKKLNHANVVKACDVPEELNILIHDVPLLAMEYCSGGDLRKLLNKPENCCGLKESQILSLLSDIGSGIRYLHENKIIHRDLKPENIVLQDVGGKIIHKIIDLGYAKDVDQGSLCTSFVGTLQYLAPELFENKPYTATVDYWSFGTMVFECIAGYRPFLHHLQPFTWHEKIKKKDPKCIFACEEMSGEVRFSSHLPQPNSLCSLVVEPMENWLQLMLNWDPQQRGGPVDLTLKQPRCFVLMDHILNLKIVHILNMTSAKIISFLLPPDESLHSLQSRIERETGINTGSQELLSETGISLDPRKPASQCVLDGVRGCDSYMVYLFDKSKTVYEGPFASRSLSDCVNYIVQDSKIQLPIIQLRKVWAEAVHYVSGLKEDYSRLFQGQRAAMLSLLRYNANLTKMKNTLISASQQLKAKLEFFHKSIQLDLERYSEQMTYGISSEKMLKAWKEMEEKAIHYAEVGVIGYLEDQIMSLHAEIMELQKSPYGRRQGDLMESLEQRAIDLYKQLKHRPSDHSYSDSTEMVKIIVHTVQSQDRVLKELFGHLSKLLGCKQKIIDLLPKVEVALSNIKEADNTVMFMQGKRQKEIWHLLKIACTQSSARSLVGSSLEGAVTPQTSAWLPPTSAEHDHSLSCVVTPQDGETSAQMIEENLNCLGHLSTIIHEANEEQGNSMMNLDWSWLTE
# [7] = biological target: T3, Inhibitor of nuclear factor kappa-B kinase subunit alpha (Homo sapiens); conditions: at 10 µM
# [8] = biological target: T4, Inhibitor of nuclear factor kappa-B kinase subunit beta (Homo sapiens) (UniProt O14920); conditions: at 1 µM
# T4 sequence (whole entry): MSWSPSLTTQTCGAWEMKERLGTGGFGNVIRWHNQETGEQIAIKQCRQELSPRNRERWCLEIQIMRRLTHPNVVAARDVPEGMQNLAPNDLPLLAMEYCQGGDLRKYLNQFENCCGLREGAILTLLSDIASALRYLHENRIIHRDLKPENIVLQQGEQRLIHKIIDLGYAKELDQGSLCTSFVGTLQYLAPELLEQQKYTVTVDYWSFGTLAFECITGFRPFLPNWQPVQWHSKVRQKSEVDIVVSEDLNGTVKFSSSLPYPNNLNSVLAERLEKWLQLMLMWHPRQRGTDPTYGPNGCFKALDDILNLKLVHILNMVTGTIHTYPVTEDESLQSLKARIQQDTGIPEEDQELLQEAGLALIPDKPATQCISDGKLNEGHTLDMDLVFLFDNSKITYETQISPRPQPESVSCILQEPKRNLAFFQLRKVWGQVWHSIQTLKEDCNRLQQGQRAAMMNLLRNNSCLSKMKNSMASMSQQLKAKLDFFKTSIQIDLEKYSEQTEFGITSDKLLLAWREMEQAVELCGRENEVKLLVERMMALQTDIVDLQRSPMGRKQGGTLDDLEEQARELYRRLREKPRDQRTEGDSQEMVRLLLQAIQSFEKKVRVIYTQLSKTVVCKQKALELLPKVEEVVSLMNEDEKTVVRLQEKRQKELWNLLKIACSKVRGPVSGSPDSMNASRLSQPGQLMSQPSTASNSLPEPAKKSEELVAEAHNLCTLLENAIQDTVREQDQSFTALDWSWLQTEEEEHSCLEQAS
# [9] = biological target: T4, Inhibitor of nuclear factor kappa-B kinase subunit beta (Homo sapiens); conditions: at 10 µM
# [10] = biological target: Insulin receptor (Homo sapiens) (UniProt P06213); conditions: at 1 µM
# Sequence of Insulin receptor (Homo sapiens) (P06213 28-758 limits assumed): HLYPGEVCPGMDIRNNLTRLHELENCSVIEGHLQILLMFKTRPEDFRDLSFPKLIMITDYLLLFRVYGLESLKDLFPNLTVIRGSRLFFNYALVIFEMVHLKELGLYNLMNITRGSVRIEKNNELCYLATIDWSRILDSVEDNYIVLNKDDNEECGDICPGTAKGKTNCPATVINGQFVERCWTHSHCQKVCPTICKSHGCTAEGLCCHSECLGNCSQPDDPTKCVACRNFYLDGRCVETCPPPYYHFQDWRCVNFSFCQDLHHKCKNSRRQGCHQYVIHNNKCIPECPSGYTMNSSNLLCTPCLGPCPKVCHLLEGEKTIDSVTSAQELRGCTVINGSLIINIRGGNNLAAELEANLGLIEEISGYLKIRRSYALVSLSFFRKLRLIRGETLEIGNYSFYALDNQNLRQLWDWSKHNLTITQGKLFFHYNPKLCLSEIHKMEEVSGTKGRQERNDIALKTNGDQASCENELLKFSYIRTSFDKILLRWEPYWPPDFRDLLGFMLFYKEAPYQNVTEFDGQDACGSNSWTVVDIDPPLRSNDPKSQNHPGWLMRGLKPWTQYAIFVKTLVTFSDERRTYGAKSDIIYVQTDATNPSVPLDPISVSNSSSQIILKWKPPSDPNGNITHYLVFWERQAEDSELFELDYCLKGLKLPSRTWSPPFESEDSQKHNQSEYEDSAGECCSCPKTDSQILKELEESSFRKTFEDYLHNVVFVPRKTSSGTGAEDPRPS
# Sequence of Insulin receptor (Homo sapiens) (P06213 763-1382 limits assumed): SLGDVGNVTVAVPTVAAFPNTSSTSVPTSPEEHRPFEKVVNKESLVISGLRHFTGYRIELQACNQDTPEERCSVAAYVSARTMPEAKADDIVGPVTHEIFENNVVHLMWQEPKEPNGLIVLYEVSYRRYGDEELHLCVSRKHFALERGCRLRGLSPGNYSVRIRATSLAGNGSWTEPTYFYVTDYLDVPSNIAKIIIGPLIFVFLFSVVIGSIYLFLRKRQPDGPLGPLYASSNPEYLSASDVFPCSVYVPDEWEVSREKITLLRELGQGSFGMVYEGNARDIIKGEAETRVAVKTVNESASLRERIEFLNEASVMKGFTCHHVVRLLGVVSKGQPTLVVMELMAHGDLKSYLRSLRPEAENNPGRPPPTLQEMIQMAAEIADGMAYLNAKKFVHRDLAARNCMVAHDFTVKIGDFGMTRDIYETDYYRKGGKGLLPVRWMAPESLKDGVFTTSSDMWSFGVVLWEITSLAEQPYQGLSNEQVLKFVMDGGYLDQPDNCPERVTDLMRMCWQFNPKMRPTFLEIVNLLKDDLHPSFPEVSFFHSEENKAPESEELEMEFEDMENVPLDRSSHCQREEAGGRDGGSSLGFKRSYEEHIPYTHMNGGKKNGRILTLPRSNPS
structure (smiles),measurement,setting,value
Cc1ccc(NC2=CC(=O)c3sc(C)nc3C2=O)cc1,residual activity,[1],74%
same,residual activity,[2],90%
same,residual activity,[3],83%
same,residual activity,[4],95%
same,residual activity,[5],92%
same,residual activity,[6],107%
same,residual activity,[7],103%
same,residual activity,[8],106%
same,residual activity,[9],98%
same,residual activity,[10],95%
